The source made the active and inactive calls.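 How the source made its calls: active means GFP response vs DMSO above 150% with enough events counted; inconclusive means fewer than 70 events counted for a yeast strain; inactive means the rest.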

The assay in a line: MEP2-GFP expression modulation in yeast, confirmation, flow cytometry, third cherry pick, S. cerevisiae (AID 504321).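 Further: median per-cell GFP fluorescence by flow cytometry across all yeast cells; ratio of sample to DMSO median GFP so 100% equals the DMSO level.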 Conditions: S. cerevisiae MEP2-GFP strain, 3 h, at 10 µM, stronger effect = higher value. For orientation: A flow cytometer gives signals particle by particle.
As for `C/C(=C\C(=O)c1ccccc1)Nc1ccc(O)cc1`, the GFP response vs DMSO is 105% (inactive).

Consider `COc1ccc(OC)c2c(C)cc(C)nc12`, for which the GFP response vs DMSO is 108% (inactive).

In the case of `COCC(C)NC(=O)CCS(=O)(=O)c1nc(-c2ccc(OC)cc2)cc(C(F)(F)F)n1` (centres undefined), the GFP response vs DMSO is 112% (inactive). Then `Cc1ccc(C(=O)/C=C/Nc2cccc(O)c2)cc1`, with 116% (inactive); and `COC1=C/C(=C/c2c(N)n3cc(C)sc3nc2=O)C=CC1=O`, with 131% (inactive). For `CCc1c(C)nc2c(OC)cccc2c1Cl`, the GFP response vs DMSO was 110% (inactive). `C/C(=C\C(=O)c1ccc(Cl)cc1)Nc1ccc(Br)cc1`: the GFP response vs DMSO was 105% (inactive). Consider `CC(=O)CC(=O)Nc1ccc(C(N)=O)cc1`, for which the GFP response vs DMSO was 112% (inactive).

In the case of `O=C(Nc1cccc(Cl)c1)ON=C1c2ccccc2-c2ccccc21`, the GFP response vs DMSO is 110% (inactive). Take `COc1ccccc1OCc1cc(C(=O)N2CCN(C)C(c3ccccc3)C2)no1` (centres undefined): the GFP response vs DMSO is 110% (inactive).

On to `CCC(C)Nc1nc(N)c([N+](=O)[O-])c(Nc2ccccc2OC)n1` (centres undefined), for which the GFP response vs DMSO was 114% (inactive). Turning to `Cc1cc(C)c2ccc(C(=O)O)nc2c1O`, the GFP response vs DMSO is 112% (inactive). Take `CC1=NNC(=O)/C1=C\c1cn(-c2ccccc2)nc1-c1ccc(F)cc1`: the GFP response vs DMSO was 131% (inactive). As to `Cn1cccc1C(=O)Nc1nc(-c2ccccn2)cs1`, the GFP response vs DMSO is 101% (inactive). As for `C/C(=C\C(=O)c1ccccc1)Nc1cccc(O)c1`, the GFP response vs DMSO was 110% (inactive).

Regarding `COCCCNc1nc(N)c([N+](=O)[O-])c(Nc2cc(OC)ccc2OC)n1`, the GFP response vs DMSO was 110% (inactive). As for `O=C(Nc1ccccc1)O/N=C1/CCCc2occc21`, the GFP response vs DMSO was 112% (inactive).

Take `Oc1ccc(F)c2cccnc12`: the GFP response vs DMSO was 116% (inactive). As for `Cn1c(=O)c2c(n3cnnc13)-c1ccccc1CC21CCCC1`, the GFP response vs DMSO is 112% (inactive). `C/C(=C\C(=O)c1ccc(C)cc1)Nc1cccc(O)c1`: the GFP response vs DMSO was 108% (inactive).

In the case of `Cc1ccc(Nc2cc(=O)[nH]c(=O)[nH]2)cc1C`, the GFP response vs DMSO was 114% (inactive). `COCCCNc1nc(N)c([N+](=O)[O-])c(Nc2ccccc2OC)n1`: the GFP response vs DMSO is 110% (inactive). On to `FC(F)Oc1cccc2cccnc12`, for which the GFP response vs DMSO was 110% (inactive). As for `CNc1nc(C)c([N+](=O)[O-])c(Nc2ccc(OC)cc2)n1`, the GFP response vs DMSO was 105% (inactive). On to `Nc1c(C(=O)O)ccc2c1C(=O)c1ccccc1C2=O`, for which the GFP response vs DMSO was 127% (inactive). As for `COc1ccc(OC)c2c(=O)cc(C(=O)O)[nH]c12`, the GFP response vs DMSO was 105% (inactive). Then `CSc1nc(S(C)(=O)=O)nc2[nH]c(=O)[nH]c12`, with 110% (inactive); and `CC(=O)Nn1cnc2c(c1=O)C1(CCCCC1)Cc1ccccc1-2`, with 114% (inactive). With `CCCCC(=O)NCCc1cc2c(OC)ccc(OC)c2[nH]c1=O`, the GFP response vs DMSO is 108% (inactive). Regarding `CCCC(=O)Nn1cnc2c(c1=O)C1(CCCC1)Cc1ccccc1-2`, the GFP response vs DMSO was 105% (inactive). With `COc1cccc(OCc2cc(C(=O)N3CCN(C)C(c4ccccc4)C3)no2)c1` (centres undefined), the GFP response vs DMSO is 108% (inactive). `O=C(O)CCS(=O)(=O)c1nc(-c2cccs2)cc(C(F)(F)F)n1`: the GFP response vs DMSO was 116% (inactive).

On to `Cc1cccc(N/C=C/C(=O)c2ccc(Cl)cc2)c1`, for which the GFP response vs DMSO was 112% (inactive). Turning to `O=C(N/N=C/c1ccccc1)c1cccc2ccccc12`, the GFP response vs DMSO was 103% (inactive). `O=c1cc(C(F)(F)F)[nH]c2c(OC(F)(F)F)cccc12`: the GFP response vs DMSO was 114% (inactive). `CC(=O)C(CC(=O)N1CCCC1)C(=O)Nc1ccc(Cl)cc1` (centres undefined): the GFP response vs DMSO was 105% (inactive). With `Cc1nc(Nc2ccc(Cl)cc2)c(C#N)c(=O)[nH]1`, the GFP response vs DMSO is 108% (inactive). Then `Oc1c(Cl)cc(Cl)c2cccnc12`, with 181% (active); and `CCOC(=O)CS(=O)(=O)c1nc(-c2ccccc2)cc(C(F)(F)F)n1`, with 151% (active).

The record behind these values is PubChem BioAssay AID504321 (NMMLSC, 2011).
